# Legend:
# Assay in all cases: DAPPL (digital affinity profiling via proximity ligation, sequencing); 10 mM Tris-HCl pH 7.5, 50 mM NaCl, 1 mM DTT, 4% glycerol, room temperature, 30 min; GST-TFs on glutathione beads, 16-mer random dsDNA library, 0.1% formaldehyde crosslink after washing; high values mean tight binding
# Conditions in all cases: protein: recombinant; tags: N-terminal GST; dsDNA, one strand shown
# FLI1 = target: T1, FLI1 (Homo sapiens, UniProt Q01543 1-452)
# T1 sequence: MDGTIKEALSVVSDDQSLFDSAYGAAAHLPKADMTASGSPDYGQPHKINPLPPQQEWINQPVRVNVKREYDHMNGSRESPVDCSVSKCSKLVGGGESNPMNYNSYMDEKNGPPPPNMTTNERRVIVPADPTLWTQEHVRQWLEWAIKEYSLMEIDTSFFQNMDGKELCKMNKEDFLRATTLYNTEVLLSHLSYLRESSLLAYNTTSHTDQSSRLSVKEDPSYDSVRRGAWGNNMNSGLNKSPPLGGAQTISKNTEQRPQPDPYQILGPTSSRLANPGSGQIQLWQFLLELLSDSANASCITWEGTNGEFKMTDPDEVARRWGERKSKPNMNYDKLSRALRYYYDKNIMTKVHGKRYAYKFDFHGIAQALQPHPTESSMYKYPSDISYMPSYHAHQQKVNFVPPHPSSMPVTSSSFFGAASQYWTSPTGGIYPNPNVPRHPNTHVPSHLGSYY
# How it was run: (§1)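 After expression in yeast as GST fusions, human transcription factors were bound to glutathione beads, DNA-barcoded and mixed with a tag-only sample. The pools were incubated with 200 nmole of a 16-mer random double-stranded DNA library in Tris/NaCl/DTT/glycerol buffer (30 min, room temperature), washed and crosslinked with 0.1% formaldehyde. Proximity ligation with BsaI/T4 ligase ran for 1 h at 37 °C, before PCR amplification and sequencing on an Illumina NextSeq500. Binding signal is a hexamer's read frequency for a factor divided by its frequency for the tag-only sample.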
# ELK1 = target: T2, ELK1 (Homo sapiens, UniProt P19419 1-428)
# T2 sequence: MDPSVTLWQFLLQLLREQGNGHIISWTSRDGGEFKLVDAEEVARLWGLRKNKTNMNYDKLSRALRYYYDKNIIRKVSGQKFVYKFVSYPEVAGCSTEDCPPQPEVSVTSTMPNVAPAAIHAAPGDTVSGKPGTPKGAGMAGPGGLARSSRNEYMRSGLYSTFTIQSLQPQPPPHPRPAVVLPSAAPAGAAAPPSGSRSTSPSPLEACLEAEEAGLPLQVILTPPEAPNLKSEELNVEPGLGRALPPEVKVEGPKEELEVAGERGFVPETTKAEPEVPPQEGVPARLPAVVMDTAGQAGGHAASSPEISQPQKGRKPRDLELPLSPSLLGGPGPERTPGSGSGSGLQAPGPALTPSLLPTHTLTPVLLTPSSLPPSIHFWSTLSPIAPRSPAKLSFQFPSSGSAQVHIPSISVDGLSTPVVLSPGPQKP
# How it was run: as §1
# GABPA = target: T3, GABPA (Homo sapiens, UniProt Q06546 1-454)
# T3 sequence: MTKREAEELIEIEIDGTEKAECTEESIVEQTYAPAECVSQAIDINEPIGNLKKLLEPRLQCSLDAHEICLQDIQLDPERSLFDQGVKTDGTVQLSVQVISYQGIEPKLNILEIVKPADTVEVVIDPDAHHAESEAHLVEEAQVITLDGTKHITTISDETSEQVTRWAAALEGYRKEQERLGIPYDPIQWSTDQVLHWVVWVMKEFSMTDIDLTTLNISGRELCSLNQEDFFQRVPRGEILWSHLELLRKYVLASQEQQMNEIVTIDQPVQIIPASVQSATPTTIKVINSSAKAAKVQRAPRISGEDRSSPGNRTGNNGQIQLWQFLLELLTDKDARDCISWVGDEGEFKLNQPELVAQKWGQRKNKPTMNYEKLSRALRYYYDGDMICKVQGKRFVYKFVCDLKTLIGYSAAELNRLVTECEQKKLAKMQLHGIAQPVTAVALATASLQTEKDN
# How it was run: as §1
# ERG = target: T4, ERG (Homo sapiens, UniProt P11308 1-479)
# T4 sequence: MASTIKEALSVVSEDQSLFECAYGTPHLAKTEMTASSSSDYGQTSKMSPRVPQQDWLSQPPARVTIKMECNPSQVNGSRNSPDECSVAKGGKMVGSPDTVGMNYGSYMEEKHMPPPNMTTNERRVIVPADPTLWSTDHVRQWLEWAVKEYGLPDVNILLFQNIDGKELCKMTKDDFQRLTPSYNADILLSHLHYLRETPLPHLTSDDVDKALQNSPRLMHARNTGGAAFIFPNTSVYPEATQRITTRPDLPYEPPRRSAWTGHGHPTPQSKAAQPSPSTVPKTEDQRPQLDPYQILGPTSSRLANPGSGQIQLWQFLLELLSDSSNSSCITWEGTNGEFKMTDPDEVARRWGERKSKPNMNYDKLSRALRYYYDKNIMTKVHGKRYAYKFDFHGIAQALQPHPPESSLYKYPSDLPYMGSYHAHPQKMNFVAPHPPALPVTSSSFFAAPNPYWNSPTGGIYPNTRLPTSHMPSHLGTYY
# How it was run: as §1
# ELF1 = ELF1 (Homo sapiens, UniProt P32519 1-619)
# How it was run: as §1
# EHF = target: T5, EHF (Homo sapiens, UniProt Q9NZC4 1-300)
# T5 sequence: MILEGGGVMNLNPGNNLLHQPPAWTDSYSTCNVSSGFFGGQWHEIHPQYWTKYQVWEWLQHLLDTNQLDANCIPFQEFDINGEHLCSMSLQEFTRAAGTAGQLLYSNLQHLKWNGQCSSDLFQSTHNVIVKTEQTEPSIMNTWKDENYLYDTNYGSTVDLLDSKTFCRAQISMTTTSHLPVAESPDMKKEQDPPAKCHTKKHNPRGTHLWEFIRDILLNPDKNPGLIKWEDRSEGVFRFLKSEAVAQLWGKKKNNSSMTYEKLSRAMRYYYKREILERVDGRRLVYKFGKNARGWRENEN
# How it was run: as §1
# SPI1 = SPI1 (Homo sapiens, UniProt P17947 1-270)
# How it was run: as §1
# SPIB = SPIB (Homo sapiens, UniProt Q01892 1-262)
# How it was run: as §1
# ELK3 = target: T6, ELK3 (Homo sapiens, UniProt P41970 1-407)
# T6 sequence: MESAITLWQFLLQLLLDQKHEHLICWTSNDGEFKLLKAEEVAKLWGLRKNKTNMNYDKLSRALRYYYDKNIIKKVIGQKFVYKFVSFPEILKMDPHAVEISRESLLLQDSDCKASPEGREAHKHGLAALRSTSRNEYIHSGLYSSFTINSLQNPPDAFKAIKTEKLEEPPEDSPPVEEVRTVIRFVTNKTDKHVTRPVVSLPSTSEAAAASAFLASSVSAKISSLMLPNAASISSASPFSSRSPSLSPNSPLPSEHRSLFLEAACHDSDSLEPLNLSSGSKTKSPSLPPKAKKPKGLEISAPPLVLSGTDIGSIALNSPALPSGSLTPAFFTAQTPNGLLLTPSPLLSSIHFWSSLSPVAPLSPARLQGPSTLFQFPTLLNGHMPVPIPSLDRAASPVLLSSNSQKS
# How it was run: as §1
# FEV = target: T7, FEV (Homo sapiens, UniProt Q99581 1-238)
# T7 sequence: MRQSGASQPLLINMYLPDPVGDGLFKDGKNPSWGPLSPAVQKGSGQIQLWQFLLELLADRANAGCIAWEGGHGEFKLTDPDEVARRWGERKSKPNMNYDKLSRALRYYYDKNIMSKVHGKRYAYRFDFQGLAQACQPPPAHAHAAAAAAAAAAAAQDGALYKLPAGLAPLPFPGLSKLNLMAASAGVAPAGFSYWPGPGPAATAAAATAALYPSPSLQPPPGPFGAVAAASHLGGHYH
# How it was run: as §1
# ETV5 = ETV5 (Homo sapiens, UniProt P41161 1-510)
# How it was run: as §1
# SPIC = target: T8, SPIC (Homo sapiens, UniProt Q8N5J4 1-248)
# T8 sequence: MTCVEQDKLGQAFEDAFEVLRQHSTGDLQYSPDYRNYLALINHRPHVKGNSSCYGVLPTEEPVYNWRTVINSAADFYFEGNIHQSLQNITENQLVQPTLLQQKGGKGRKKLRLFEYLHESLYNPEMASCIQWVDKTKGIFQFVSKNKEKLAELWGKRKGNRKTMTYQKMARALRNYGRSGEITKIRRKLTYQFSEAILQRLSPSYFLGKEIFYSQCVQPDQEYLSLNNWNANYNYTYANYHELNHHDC
# How it was run: as §1
# ELF4 = ELF4 (Homo sapiens, UniProt Q99607 1-663)
# How it was run: as §1
# ETV1 = ETV1 (Homo sapiens, UniProt P50549 1-477)
# How it was run: as §1
# ERF = target: T9, ERF (Homo sapiens, UniProt P50548 1-548)
# T9 sequence: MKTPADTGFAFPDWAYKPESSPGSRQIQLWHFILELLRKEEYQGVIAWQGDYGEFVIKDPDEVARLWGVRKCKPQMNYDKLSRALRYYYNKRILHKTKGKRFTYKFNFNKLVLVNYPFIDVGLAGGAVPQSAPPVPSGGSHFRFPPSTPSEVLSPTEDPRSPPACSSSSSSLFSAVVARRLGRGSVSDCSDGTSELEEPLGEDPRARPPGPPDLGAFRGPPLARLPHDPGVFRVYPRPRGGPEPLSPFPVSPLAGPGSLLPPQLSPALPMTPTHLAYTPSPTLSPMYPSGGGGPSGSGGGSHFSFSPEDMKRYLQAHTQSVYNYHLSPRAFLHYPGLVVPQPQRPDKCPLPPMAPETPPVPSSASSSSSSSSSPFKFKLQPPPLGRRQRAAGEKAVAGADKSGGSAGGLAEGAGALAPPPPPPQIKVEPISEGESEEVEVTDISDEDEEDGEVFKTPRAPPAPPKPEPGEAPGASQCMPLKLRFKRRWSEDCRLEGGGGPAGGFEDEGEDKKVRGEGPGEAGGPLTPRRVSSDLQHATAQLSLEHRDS
# How it was run: as §1
# ETV3L = target: T10, ETV3L (Homo sapiens, UniProt Q6ZN32 1-361)
# T10 sequence: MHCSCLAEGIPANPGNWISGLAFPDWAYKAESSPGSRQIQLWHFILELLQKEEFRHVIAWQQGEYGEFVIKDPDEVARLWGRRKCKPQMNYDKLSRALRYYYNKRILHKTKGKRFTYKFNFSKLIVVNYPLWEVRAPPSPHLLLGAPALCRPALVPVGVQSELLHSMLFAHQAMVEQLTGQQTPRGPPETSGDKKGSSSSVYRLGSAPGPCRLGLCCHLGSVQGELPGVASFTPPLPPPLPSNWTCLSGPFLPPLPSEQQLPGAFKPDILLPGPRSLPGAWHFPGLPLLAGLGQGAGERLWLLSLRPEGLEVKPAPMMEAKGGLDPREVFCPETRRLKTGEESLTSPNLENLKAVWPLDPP
# How it was run: as §1
# ETS2 = target: T11, ETS2 (Homo sapiens, UniProt P15036 1-469)
# T11 sequence: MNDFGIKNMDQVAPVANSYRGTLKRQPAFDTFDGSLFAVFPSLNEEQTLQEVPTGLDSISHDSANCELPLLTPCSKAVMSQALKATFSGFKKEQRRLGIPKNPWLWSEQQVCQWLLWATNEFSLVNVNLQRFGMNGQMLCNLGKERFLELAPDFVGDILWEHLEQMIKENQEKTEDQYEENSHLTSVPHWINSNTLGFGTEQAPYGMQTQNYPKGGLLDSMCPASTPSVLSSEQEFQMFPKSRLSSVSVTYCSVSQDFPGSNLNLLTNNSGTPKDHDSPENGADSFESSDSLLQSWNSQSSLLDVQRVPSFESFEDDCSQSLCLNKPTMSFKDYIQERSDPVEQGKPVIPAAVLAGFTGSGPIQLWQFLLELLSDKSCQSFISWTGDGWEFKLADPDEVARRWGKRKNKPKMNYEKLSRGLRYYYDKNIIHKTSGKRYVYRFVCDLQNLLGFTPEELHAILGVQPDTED
# How it was run: as §1
# ETV3 = target: T12, ETV3 (Homo sapiens, UniProt P41162-2 1-143)
# T12 sequence: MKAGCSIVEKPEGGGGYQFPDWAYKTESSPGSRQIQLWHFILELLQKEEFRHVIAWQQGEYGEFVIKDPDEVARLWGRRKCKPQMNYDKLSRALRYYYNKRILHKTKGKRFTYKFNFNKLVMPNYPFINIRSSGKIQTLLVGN
# How it was run: as §1
# ETV6 = ETV6 (Homo sapiens, UniProt P41212 1-452)
# How it was run: as §1
# ETV6, sequence (P41212 whole entry): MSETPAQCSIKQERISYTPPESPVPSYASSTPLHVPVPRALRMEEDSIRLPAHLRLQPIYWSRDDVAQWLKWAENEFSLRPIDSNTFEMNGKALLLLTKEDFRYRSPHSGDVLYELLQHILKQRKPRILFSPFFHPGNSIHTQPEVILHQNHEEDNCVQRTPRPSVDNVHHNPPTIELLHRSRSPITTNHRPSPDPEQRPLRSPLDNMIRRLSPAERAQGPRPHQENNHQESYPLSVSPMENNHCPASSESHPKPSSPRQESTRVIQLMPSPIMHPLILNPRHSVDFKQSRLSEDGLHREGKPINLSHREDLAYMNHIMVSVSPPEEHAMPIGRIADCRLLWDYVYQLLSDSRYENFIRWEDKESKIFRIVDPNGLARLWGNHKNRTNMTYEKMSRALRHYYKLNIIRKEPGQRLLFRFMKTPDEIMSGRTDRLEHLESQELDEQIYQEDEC
# SPIB, sequence (Q01892 whole entry): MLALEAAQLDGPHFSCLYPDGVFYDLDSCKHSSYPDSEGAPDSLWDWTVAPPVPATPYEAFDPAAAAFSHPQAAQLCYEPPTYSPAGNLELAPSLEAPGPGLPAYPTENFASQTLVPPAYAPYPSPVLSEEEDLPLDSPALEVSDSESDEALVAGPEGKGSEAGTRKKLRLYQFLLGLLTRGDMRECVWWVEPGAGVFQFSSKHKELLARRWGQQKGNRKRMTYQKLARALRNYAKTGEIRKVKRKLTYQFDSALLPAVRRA
# ETV5, sequence (P41161 whole entry): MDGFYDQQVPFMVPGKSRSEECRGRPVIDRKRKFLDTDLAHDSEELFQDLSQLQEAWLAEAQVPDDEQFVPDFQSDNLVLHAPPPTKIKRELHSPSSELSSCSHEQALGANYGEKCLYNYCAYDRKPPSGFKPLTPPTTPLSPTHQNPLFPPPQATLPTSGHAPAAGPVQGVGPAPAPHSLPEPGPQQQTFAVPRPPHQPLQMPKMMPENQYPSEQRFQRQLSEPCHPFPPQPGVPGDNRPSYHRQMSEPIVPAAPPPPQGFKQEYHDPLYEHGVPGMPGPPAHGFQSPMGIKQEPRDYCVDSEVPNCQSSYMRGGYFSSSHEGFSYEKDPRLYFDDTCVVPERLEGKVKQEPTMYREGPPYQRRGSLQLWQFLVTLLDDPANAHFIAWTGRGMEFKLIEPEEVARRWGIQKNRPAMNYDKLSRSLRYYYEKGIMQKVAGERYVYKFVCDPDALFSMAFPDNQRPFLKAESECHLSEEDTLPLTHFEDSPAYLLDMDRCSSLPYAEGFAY
# ELF4, sequence (Q99607 whole entry): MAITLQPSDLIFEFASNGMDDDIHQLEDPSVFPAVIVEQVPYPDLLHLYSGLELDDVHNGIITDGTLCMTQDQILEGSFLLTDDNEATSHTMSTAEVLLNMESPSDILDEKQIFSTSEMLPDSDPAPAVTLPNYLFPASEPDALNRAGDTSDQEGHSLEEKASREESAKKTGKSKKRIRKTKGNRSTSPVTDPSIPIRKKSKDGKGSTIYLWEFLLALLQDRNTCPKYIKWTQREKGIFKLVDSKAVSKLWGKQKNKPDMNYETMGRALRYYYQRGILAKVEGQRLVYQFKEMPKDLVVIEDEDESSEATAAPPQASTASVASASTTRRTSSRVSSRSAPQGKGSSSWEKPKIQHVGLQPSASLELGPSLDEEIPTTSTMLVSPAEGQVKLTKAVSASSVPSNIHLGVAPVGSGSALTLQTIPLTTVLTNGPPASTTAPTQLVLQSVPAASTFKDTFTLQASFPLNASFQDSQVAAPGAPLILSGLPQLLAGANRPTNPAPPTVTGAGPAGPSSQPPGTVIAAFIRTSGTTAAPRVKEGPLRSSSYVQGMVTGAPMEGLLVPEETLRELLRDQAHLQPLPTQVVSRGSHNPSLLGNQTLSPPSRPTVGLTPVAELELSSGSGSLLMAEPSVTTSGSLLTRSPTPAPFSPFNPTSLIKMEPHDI
# ELF1, sequence (P32519 whole entry): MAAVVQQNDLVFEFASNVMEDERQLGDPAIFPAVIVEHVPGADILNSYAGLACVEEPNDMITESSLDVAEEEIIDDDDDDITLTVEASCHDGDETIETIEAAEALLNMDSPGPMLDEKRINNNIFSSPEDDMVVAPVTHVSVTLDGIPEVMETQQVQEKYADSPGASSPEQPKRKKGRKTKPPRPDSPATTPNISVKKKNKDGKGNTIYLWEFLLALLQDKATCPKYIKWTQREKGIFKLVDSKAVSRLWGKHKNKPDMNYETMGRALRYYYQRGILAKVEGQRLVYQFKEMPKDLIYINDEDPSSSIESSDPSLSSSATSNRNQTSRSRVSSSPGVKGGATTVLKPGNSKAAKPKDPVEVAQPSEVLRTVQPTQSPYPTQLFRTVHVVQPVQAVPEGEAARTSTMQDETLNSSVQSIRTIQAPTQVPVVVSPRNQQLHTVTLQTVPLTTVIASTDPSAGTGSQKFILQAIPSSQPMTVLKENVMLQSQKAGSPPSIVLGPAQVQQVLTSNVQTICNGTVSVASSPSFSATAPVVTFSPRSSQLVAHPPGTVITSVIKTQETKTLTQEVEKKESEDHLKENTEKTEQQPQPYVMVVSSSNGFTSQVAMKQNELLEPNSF
# ETV1, sequence (P50549 whole entry): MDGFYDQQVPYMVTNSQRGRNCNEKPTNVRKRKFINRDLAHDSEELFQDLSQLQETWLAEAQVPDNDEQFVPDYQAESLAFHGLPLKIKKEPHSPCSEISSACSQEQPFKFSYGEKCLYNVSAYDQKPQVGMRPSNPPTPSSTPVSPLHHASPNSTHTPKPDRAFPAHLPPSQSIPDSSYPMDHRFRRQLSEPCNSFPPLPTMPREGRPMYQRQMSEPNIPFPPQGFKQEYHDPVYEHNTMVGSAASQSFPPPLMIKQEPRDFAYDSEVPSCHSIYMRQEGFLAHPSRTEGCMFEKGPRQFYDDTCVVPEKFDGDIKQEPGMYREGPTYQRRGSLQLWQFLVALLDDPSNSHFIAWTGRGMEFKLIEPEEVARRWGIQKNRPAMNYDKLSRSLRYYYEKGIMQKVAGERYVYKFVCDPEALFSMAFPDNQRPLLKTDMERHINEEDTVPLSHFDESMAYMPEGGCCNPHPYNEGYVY
sequence,measurement,setting,value
GGAAGA,binding signal,FLI1,"1.06 fold enrichment (6-mer frequency, TF over GST control)"
same,binding signal,ELK1,"1.16 fold enrichment (6-mer frequency, TF over GST control)"
same,binding signal,GABPA,"1.11 fold enrichment (6-mer frequency, TF over GST control)"
same,binding signal,ERG,"1.2 fold enrichment (6-mer frequency, TF over GST control)"
same,binding signal,ELF1,"1.02 fold enrichment (6-mer frequency, TF over GST control)"
same,binding signal,EHF,"1.3 fold enrichment (6-mer frequency, TF over GST control)"
same,binding signal,SPI1,"1.17 fold enrichment (6-mer frequency, TF over GST control)"
same,binding signal,SPIB,"1.19 fold enrichment (6-mer frequency, TF over GST control)"
same,binding signal,ELK3,"1.19 fold enrichment (6-mer frequency, TF over GST control)"
same,binding signal,FEV,"1.05 fold enrichment (6-mer frequency, TF over GST control)"
same,binding signal,ETV5,"1.22 fold enrichment (6-mer frequency, TF over GST control)"
same,binding signal,SPIC,"1.08 fold enrichment (6-mer frequency, TF over GST control)"
same,binding signal,ELF4,"1.06 fold enrichment (6-mer frequency, TF over GST control)"
same,binding signal,ETV1,"1.2 fold enrichment (6-mer frequency, TF over GST control)"
same,binding signal,ERF,"1.03 fold enrichment (6-mer frequency, TF over GST control)"
same,binding signal,ETV3L,"1.14 fold enrichment (6-mer frequency, TF over GST control)"
same,binding signal,ETS2,"1.18 fold enrichment (6-mer frequency, TF over GST control)"
same,binding signal,ETV3,"1.24 fold enrichment (6-mer frequency, TF over GST control)"
same,binding signal,ETV6,"1.26 fold enrichment (6-mer frequency, TF over GST control)"
